Assay results as given in PubChem BioAssay (NCI).
About 83,000 compounds went through this panel and 20% of them were active in at least one assay; those are over-represented in the sample as a whole.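 The test compound was applied at a single concentration to cells in 96-well plates for 48 hours, and percent growth was recorded.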 Values without a mark were called inactive. Calls of active or inactive are those of the source. The calls were made as follows: active = growth percent below 10; inactive = the rest.

Key:
Assay in all cases: NCI-60 one-dose screen, 48 h (100 = growth as untreated, 0 = no growth, -100 = all killed)
Settings in all cases: 10 µM unless noted
[1] = system: DU-145 prostate
[2] = system: K-562 leukemia
[3] = system: MALME-3M melanoma
[4] = system: MDA-MB-231 breast
[5] = system: RXF 393 renal
[6] = system: SF-268 CNS
[7] = system: SF-295 CNS
[8] = system: SF-539 CNS
[9] = system: UACC-257 melanoma
[10] = system: M14 melanoma
[11] = system: HCT-15 colon
[12] = system: HT29 colon
[13] = system: SNB-75 CNS
[14] = system: SNB-19 CNS
[15] = system: U251 CNS
[16] = system: PC-3 prostate
[17] = system: SK-MEL-5 melanoma
[18] = system: UACC-62 melanoma
[19] = system: LOX IMVI melanoma
[20] = system: SK-MEL-28 melanoma

`CC[C@H](Nc1ncnc2nc[nH]c12)c1nc2cccc(CC(=O)c3ccc(C(=O)NO)cc3)c2c(=O)n1-c1ccccc1` showed a growth [1] of 101%, a growth [2] of 85.9% and a growth [3] of 56.2%. The growth [4] was 99.9%, the growth [5] was 83.5% and the growth [6] was 83%. It also gave a growth [7] of 97.9%, a growth [8] of 78.5% and a growth [9] of 53.5%. It also gave a growth [10] of 92.5%, a growth [11] of 102% and a growth [12] of 82%. The growth [13] was 56.3%, the growth [14] was 93.2% and the growth [15] was 89.3%. It also gave a growth [16] of 73.6%, a growth [17] of 96.6% and a growth [18] of 79.9%. The growth [19] was 91.7% and the growth [20] was 90.2%.
Work on `C=CCn1c(SCC(=O)Nc2ccc(C(=O)/C=C/c3cc(OC)c(OC)c(OC)c3)cc2)nnc1-c1ccccc1` yielded a growth [1] of 76.7%, a growth [2] of 48.9% and a growth [3] of 91%. It also gave a growth [4] of 98.9%, a growth [5] of 97.8% and a growth [6] of 93.5%. For the same compound, the growth [7] was 92.6%, the growth [8] was 96.2% and the growth [9] was 81.4%. For the same compound, the growth [10] was 86.9%, the growth [11] was 61.1% and the growth [12] was 49.1%. The growth [13] was 95.2%, the growth [14] was 86% and the growth [15] was 64.4%. For the same compound, the growth [16] was 94.1%, the growth [17] was 77.3% and the growth [18] was 84.6%. The growth [19] was 68.7% and the growth [20] was 110%.
In the case of `COc1ccc(-c2[nH]c3ccccc3c2C=C(C#N)C#N)cc1`, the growth [1] is reported as -10.1% (active), the growth [2] is reported as -5.54% (active) and the growth [3] is reported as 87.4%. For the same compound, the growth [4] was 17.6%, the growth [5] was 3.79% (active) and the growth [6] was 25.1%. The growth [7] was -50.4% (active), the growth [8] was -26.8% (active) and the growth [9] was 54.2%. The growth [10] was 1.05% (active), the growth [11] was 18% and the growth [12] was 10.3%. For the same compound, the growth [13] was 0.534% (active), the growth [14] was 67% and the growth [15] was 27.8%. The growth [16] was 19.1%, the growth [17] was 2.62% (active) and the growth [18] was 15.2%. It also gave a growth [19] of 31.4% and a growth [20] of 44.5%.
With `Cc1cc(O)cc(O)c1N=NC1=NCCS1` the growth [1] was 103%, the growth [2] was 89.7% and the growth [3] was 94.3%. For the same compound, the growth [4] was 97.1%, the growth [5] was 123% and the growth [6] was 94.6%. For the same compound, the growth [7] was 101%, the growth [8] was 100% and the growth [9] was 101%. For the same compound, the growth [10] was 98%, the growth [11] was 102% and the growth [12] was 95.7%. It also gave a growth [13] of 81.7%, a growth [14] of 107% and a growth [15] of 105%. It also gave a growth [16] of 107%, a growth [17] of 111% and a growth [18] of 99.5%. It also gave a growth [19] of 97.2% and a growth [20] of 98.5%.
In the case of `Cc1ccc(SC2c3ccc(C)cc3Oc3nc(N)c(C#N)c(N)c32)cc1` (stereo not given), the growth [1] is reported as 92.6%, the growth [2] is reported as 4.29% (active) and the growth [3] is reported as 31.9%. For the same compound, the growth [4] was 69.9%, the growth [5] was 53.9% and the growth [6] was 82.8%. It also gave a growth [7] of 103%, a growth [8] of 90.5% and a growth [9] of 94.6%. The growth [10] was 94.9%, the growth [11] was 30.7% and the growth [12] was 103%. For the same compound, the growth [13] was 73.2%, the growth [14] was 109% and the growth [15] was 85.1%. It also gave a growth [16] of 80.6%, a growth [17] of 63.8% and a growth [18] of 103%. It also gave a growth [19] of 37.7% and a growth [20] of 87.7%.
`Nc1cccc(C(=O)Nc2ccc3c(O)c(N=Nc4ccc(N=Nc5ccc(S(=O)(=O)O)cc5)cc4)c(S(=O)(=O)O)cc3c2)c1` gave a growth [1] of 107%, a growth [2] of 76.2% and a growth [3] of 97.1%. It also gave a growth [4] of 103%, a growth [5] of 121% and a growth [6] of 101%. The growth [7] was 103%, the growth [8] was 99.9% and the growth [9] was 100%. The growth [10] was 98.3%, the growth [11] was 108% and the growth [12] was 99.1%. For the same compound, the growth [13] was 87.9%, the growth [14] was 106% and the growth [15] was 109%. The growth [16] was 91.9%, the growth [17] was 104% and the growth [18] was 97.4%. It also gave a growth [19] of 101% and a growth [20] of 107%.
With `O=C(CCCCCCCCC(=O)Nc1cccc(C2=NCCN2)c1)Nc1cccc(C2=NCCN2)c1` the growth [1] was 99.8%, the growth [2] was 73.1% and the growth [3] was 69.8%. For the same compound, the growth [4] was 101%, the growth [5] was 108% and the growth [6] was 103%. For the same compound, the growth [7] was 99.9%, the growth [8] was 108% and the growth [9] was 95.6%. For the same compound, the growth [10] was 97.1%, the growth [11] was 102% and the growth [12] was 82.3%. It also gave a growth [13] of 110%, a growth [14] of 102% and a growth [15] of 91.7%. It also gave a growth [16] of 84.9%, a growth [17] of 98.2% and a growth [18] of 105%. The growth [19] was 98.7% and the growth [20] was 92.8%.
For `Cc1cc(Nc2nc(SCc3ccc(C(=O)Nc4ccc(F)cc4N)cc3)nn3cccc23)n[nH]1`, the growth [1] was 20.1%, the growth [2] was 7.36% (active) and the growth [3] was 53.7%. For the same compound, the growth [4] was 22.8%, the growth [5] was 23.5% and the growth [6] was 28.2%. The growth [7] was 18%, the growth [8] was 8.82% (active) and the growth [9] was 67.6%. For the same compound, the growth [10] was 38.9%, the growth [11] was 22.6% and the growth [12] was 4.22% (active). The growth [13] was 29.2%, the growth [14] was 43.8% and the growth [15] was 25%. The growth [16] was 28%, the growth [17] was 7.54% (active) and the growth [18] was 24.2%. For the same compound, the growth [19] was 30.1% and the growth [20] was 68.7%.
Compound `COc1ccc(-c2nc(C#N)c(NCC(c3ccco3)N3CCCC3)o2)cc1` (stereo not given) has a growth [1] of 49.2%, a growth [2] of 20.6% and a growth [3] of 51.2%. For the same compound, the growth [4] was 77.8%, the growth [5] was 14.8% and the growth [6] was 52.3%. For the same compound, the growth [7] was 24.2%, the growth [8] was 23.7% and the growth [9] was 55.2%. For the same compound, the growth [10] was 12.6%, the growth [11] was 30.9% and the growth [12] was 10.7%. The growth [13] was 40.6%, the growth [14] was 51.9% and the growth [15] was 35.7%. It also gave a growth [16] of 37%, a growth [17] of 24.6% and a growth [18] of 47.2%. The growth [19] was 41.4% and the growth [20] was 61.7%.
With `COc1cc(N=Nc2cc(S(=O)(=O)O)cc3cc(S(=O)(=O)O)cc(O)c23)c(C)cc1N=Nc1c(S(=O)(=O)O)cc2cc(Nc3ccccc3)ccc2c1O` the growth [1] was 103%, the growth [2] was 84.6% and the growth [3] was 93.8%. For the same compound, the growth [4] was 107%, the growth [5] was 129% and the growth [6] was 98.2%. The growth [7] was 109%, the growth [8] was 103% and the growth [9] was 111%. For the same compound, the growth [10] was 102%, the growth [11] was 110% and the growth [12] was 105%. For the same compound, the growth [13] was 91.1%, the growth [14] was 104% and the growth [15] was 109%. It also gave a growth [16] of 90%, a growth [17] of 105% and a growth [18] of 98.5%. For the same compound, the growth [19] was 99.4% and the growth [20] was 109%.
For `COc1ccc(-c2nnc(N3CCN(C(=O)CN4CCN(c5ccccc5)CC4)CC3)nc2-c2ccc(OC)cc2)cc1`, the growth [1] was 57.8%, the growth [2] was 4.73% (active) and the growth [3] was 34.2%. The growth [4] was 65.1%, the growth [5] was -9.53% (active) and the growth [6] was 52.8%. For the same compound, the growth [7] was -23% (active), the growth [8] was 46.6% and the growth [9] was 31.2%. The growth [10] was 49%, the growth [11] was 18.5% and the growth [12] was 3.46% (active). It also gave a growth [13] of 49.9%, a growth [14] of 53.5% and a growth [15] of 37%. The growth [16] was 7.93% (active), the growth [17] was 8.21% (active) and the growth [18] was 52.1%. For the same compound, the growth [19] was 41.2% and the growth [20] was 56.5%.
Compound `O=CN1N=C(c2ccc3c(c2)OCO3)CC1c1cccc(Nc2ccnc3cc(C(F)(F)F)ccc23)c1` (stereo not given) has a growth [1] of 86.4%, a growth [2] of 37% and a growth [3] of 101%. It also gave a growth [4] of 78.2%, a growth [5] of 86.4% and a growth [6] of 65.4%. It also gave a growth [7] of 83.1%, a growth [8] of 90.5% and a growth [9] of 86.8%. For the same compound, the growth [10] was 78.6%, the growth [11] was 70.9% and the growth [12] was 73.4%. The growth [13] was 89%, the growth [14] was 89.8% and the growth [15] was 88.7%. For the same compound, the growth [16] was 56.8%, the growth [17] was 50.7% and the growth [18] was 55.2%. The growth [19] was 76% and the growth [20] was 100%.
In the case of `COC(=O)/C=C/c1cc(OC(C)=O)c2c(c1)C(C(=O)OC)C(c1ccc(OC(C)=O)c(OC(C)=O)c1)O2` (stereo not given), the growth [1] is reported as 11.2%, the growth [2] is reported as 6.86% (active) and the growth [3] is reported as 66.3%. It also gave a growth [4] of 16.4%, a growth [5] of 28.7% and a growth [6] of 39.6%. The growth [7] was 3.13% (active), the growth [8] was -6.94% (active) and the growth [9] was 45.4%. The growth [10] was -6.22% (active), the growth [11] was 7.82% (active) and the growth [12] was 11%. The growth [13] was 46.3%, the growth [14] was 23.1% and the growth [15] was 7.2% (active). For the same compound, the growth [16] was 12%, the growth [17] was -19% (active) and the growth [18] was 32.6%. The growth [19] was 14.1% and the growth [20] was 50.5%.
Compound `CCOC(=O)c1ccc(Nc2ncnc3ccc(NC(=O)c4ccccc4)cc23)cc1` has a growth [1] of 105%, a growth [2] of 71.9% and a growth [3] of 109%. It also gave a growth [4] of 98.2%, a growth [5] of 80.7% and a growth [6] of 91.3%. The growth [7] was 95.3%, the growth [8] was 101% and the growth [9] was 103%. The growth [10] was 93.8%, the growth [11] was 78.3% and the growth [12] was 79.6%. The growth [13] was 77.9%, the growth [14] was 99.9% and the growth [15] was 94.1%. For the same compound, the growth [16] was 83.1%, the growth [17] was 84.6% and the growth [18] was 88.9%. For the same compound, the growth [19] was 87.8% and the growth [20] was 89.6%.
